Experimental data reported in PubChem BioAssay (NCATS).

Test: Cell Proliferation Assay against the HBL1 Cell Line (AID 651646);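 also: cells exposed to compound for 48 h before reading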
Settings: HBL1 DLBCL cells; at 46.1 µM (top of the series) unless noted
From the text: One class of targeted therapeutics showing early clinical success in killing of ABC DLBCL lines are small molecule inhibitors of the Bruton tyrosine kinase (BTK) 11.
Prior to any combination assays, using an NCATS developed oncology compound library called the Mechanism of Interrogation Plate (MIPE), two well studied ABC DLBCL lines (TMD8 and HBL1) were screened using a cell viability assay (CellTiterGlo) and a 12-point titration series for each single agent. These initial experiments offered insight into the concentration range that offered the best coverage of activity and non-activity to assure relevant data is generated. In addition to the viability signature associated with this library, we examined the apoptotic response of each agent versus the TMD8 line as judged by caspase 3/7 activation. Activity was assayed at both 8 and 16 hour time-points to gain an appreciation of which agents induced an apoptotic response in a reasonable timeframe from a therapeutic exposure perspective. MIPE was also assayed for single agent viability in a human mesenchymal stem cell (hMSC) line as a surrogate of each library member's potential therapeutic index.
A total of 500 log growing HBL1 cells are seeded per well in 5 uL of a RPMI with glutamine (or Glutamax), without phenol red plus 5% FBS and 1X Pen/Strep into 1536 -solid white high base tissue culture treated Greiner One Bio Plates (789173-F) using a multidrop combi dispenser and a small sterile cassette. Compounds and controls totaling 23nL per well (negative control DMSO and positive control 9.2 uM Bortezomib-final) are immediately added to the plates using a 1536 head pin tool from Kalypsys. The plates are then covered with stainless steel gasket lids from Kalypsys and incubated for 48 hours at 37C under 95% relative humidity with 5% CO2. After 48 hours, the plates are removed and allowed to reach room temperature before 3 uL of Cell Titer Glo reagent (Promega) is added using an Aurora Flying Reagent Dispenser Bioraptor. The plates are then spun at 1000 rpms to remove bubbles and incubated for 15 minutes at room temperature before read on a ViewLux using a luminescent filter with a 10 second exposure. The relative luciferase units are used to calculated percent activity using DMSO as 100% and Bortezomib as 0%.

Compound	viability, percent of control
CC(C)C(=O)Nc1ncc(-c2cc(C(F)F)nn2-c2c(Cl)cccc2Cl)s1	14.4%
O=C(Nc1cc(Cl)cc2c1[nH]c1cnccc12)c1cccnc1	32.9%
CN(C)Cc1ccc(-c2nc3cccc4c3n2CCNC4=O)cc1	60.9%
CN(C)C1CCN(C(=O)c2ccc(NC(=O)Nc3nc(N4CCOCC4)nc(N4CCOCC4)n3)cc2)CC1	26.9%
c1ccc2c(-c3cnn4cc(-c5ccc(N6CCNCC6)cc5)cnc34)ccnc2c1	3.84%
COc1cccc2c1CCCC2CCCN1CCN(C2CCCCC2)CC1 (stereo not given)	28.8%
CCOC(CN1C(=O)[C@](CC(=O)Nc2ccc(C)cc2)(NC(=O)Nc2ccc(C)cc2)c2ccccc21)OCC	4.35%
CC(C)(C(=O)NCC(F)(F)C(F)(F)F)C(=O)N[C@@H]1C(=O)Nc2ccccc2-c2ccccc21	73.4%
CCOc1ccc(Nc2nc(-c3c(C)nc4ccccn34)cs2)cc1	14.7%
CC1=C(/C=C/C(C)=C/C=C/C(C)=C/C(=O)Nc2ccc(O)cc2)C(C)(C)CCC1	0.102%
CC(C)(C)COc1ccc(-n2cc(C(=O)O)cn2)cc1C#N	90.4%
O=C1C(Cl)=C(NCCN2CCOCC2)C(=O)c2ncccc21	2.09%
Clc1ccc(-c2nc3sccn3c2C=NOCc2ccc(Cl)c(Cl)c2)cc1	4.32%
CC(=O)Nc1ccc([C@H](C)C(=O)Nc2ncc(C(C)C)s2)cc1	33.5%
O=C(CCCCCCC(=O)Nc1ccccc1)NO	3.42% [at 92.2 µM]
COc1cc2ncnc(Nc3ccc(F)c(Cl)c3)c2cc1OCCCN1CCOCC1	40.3%
N#Cc1ccc(NC(=O)Nc2ccccc2Br)c2n[nH]nc12	69.7%
O=c1cc(CN2CCOCC2)occ1OCCCCCSc1ccnc2cc(C(F)(F)F)ccc12	20.4%
CN1CCN(CCOc2cc(OC3CCOCC3)c3c(Nc4c(Cl)ccc5c4OCO5)ncnc3c2)CC1	19.4%
NC(CO)(CO)CCc1ccc(Sc2cccc(OCc3ccccc3)c2)cc1Cl	1.28%

Compound	viability, percent of control
COc1cc(N2CCC(N3CCN(C)CC3)CC2)ccc1Nc1ncc(Cl)c(Nc2ccccc2S(=O)(=O)C(C)C)n1	3.91%
COc1ccc(C2CC(c3ccccc3)=NN2c2ccc(S(N)(=O)=O)cc2)cc1 (stereo not given)	5.45%
COc1cc2nc(-c3ccc(N4CCN(C)CC4)cc3)nc(NCCN3CCOCC3)c2cc1OC	5.66%
COc1ncc(-c2ccc3nccc(-c4ccnnc4)c3c2)cc1NS(=O)(=O)c1ccc(F)cc1F	4.41%
O=c1cc(N2CCOCC2)oc2c(-c3cccc4c3sc3ccccc34)cccc12	2.43%
O=C(Nc1ccccc1-c1cn2c(CN3CCNCC3)csc2n1)c1cnc2ccccc2n1	2.43%
COc1cc2ncnc(-n3nc(-c4ccccn4)nc3N)c2cc1OC	17.1%
Cc1ccc(F)c(NC(=O)Nc2ccc(-c3cccc4[nH]nc(N)c34)cc2)c1	8.04%
CC(C)(C)c1cc(C(=O)O)c(NC(=O)Nc2ccc3[nH]ncc3c2)s1	100%
CC(C)[C@H](CO)Nc1nc(Nc2ccc(C(=O)O)c(Cl)c2)c2ncn(C(C)C)c2n1	129%
CO[C@H]1C[C@@H]2CC[C@@H](C)[C@@](O)(O2)C(=O)C(=O)N2CCCC[C@@H]2C(=O)O[C@H]([C@H](C)C[C@@H]2CC[C@H](OCCO)[C@H](OC)C2)CC(=O)[C@H](C)C=C(C)[C@@H](O)[C@@H](OC)C(=O)[C@H](C)C[C@H](C)C=CC=CC=C1C	9.54%
CO[C@H]1C=CC=C(C)C(=O)NC2=CC(=O)C(NCCN(C)C)=C(C[C@@H](C)C[C@H](OC)[C@@H](O)[C@@H](C)C=C(C)[C@@H]1OC(N)=O)C2=O	4.29%
CC(C)(C)C(=O)Oc1ccc2c(c1)nc(NC(=O)c1cccc([N+](=O)[O-])c1)n2CCCO	16.8%
O=C(N[C@@H](c1ccccc1)[C@@H]1CCCCN1)c1cccc(C(F)(F)F)c1Cl	28.1%
O=C(O)CCC1CCC(c2cc(F)ccc2F)(S(=O)(=O)c2ccc(Cl)cc2)CC1 (stereo not given)	95.2%
OC[C@H]1O[C@@H](n2cnc3c2NC=NC[C@@H]3O)C[C@H]1O	105%
CC(=O)N(C)C1(c2ccccc2)CCN(CCC[C@]2(c3ccc(Cl)c(Cl)c3)CCCN(C(=O)c3ccccc3)C2)CC1	1.69%
O=C(O)c1ccc(-c2cc3cccnc3c(-c3ccc4nonc4c3)n2)cc1	91.1%
Cc1nc(N)sc1-c1ccnc(Nc2ccc(N3CCOCC3)cc2)n1	24.4%
COc1cc(Nc2ncc(F)c(Nc3ccc4c(n3)NC(=O)C(C)(C)O4)n2)cc(OC)c1OC	56.6%
